# Compounds with a hit are over-represented: about 3.5% of the library has one in this group of screens.
# Pf apPOL block = Pf-apPOL DNA polymerase inhibition; Recombinant Pf-apPOL, molecular beacon fluorescence, 1.5 h; inhibition, % at 10 µM; hit rate 0.25% among 210,000; AID 1794808
# mHTT-CaM PPI inh = inhibitors of human mutant huntingtin-calmodulin interaction | P42858 | AlphaScreen His-mHTT/GST-CaM binding, luminescence | inhibition, % at 15 µM | hit rate 3.6% among 190,000 | AID 1671202;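 note: 0% = both proteins with DMSO and 100% = one protein alone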
# Target sequence (P42858 whole entry, looked up, stated change not applied): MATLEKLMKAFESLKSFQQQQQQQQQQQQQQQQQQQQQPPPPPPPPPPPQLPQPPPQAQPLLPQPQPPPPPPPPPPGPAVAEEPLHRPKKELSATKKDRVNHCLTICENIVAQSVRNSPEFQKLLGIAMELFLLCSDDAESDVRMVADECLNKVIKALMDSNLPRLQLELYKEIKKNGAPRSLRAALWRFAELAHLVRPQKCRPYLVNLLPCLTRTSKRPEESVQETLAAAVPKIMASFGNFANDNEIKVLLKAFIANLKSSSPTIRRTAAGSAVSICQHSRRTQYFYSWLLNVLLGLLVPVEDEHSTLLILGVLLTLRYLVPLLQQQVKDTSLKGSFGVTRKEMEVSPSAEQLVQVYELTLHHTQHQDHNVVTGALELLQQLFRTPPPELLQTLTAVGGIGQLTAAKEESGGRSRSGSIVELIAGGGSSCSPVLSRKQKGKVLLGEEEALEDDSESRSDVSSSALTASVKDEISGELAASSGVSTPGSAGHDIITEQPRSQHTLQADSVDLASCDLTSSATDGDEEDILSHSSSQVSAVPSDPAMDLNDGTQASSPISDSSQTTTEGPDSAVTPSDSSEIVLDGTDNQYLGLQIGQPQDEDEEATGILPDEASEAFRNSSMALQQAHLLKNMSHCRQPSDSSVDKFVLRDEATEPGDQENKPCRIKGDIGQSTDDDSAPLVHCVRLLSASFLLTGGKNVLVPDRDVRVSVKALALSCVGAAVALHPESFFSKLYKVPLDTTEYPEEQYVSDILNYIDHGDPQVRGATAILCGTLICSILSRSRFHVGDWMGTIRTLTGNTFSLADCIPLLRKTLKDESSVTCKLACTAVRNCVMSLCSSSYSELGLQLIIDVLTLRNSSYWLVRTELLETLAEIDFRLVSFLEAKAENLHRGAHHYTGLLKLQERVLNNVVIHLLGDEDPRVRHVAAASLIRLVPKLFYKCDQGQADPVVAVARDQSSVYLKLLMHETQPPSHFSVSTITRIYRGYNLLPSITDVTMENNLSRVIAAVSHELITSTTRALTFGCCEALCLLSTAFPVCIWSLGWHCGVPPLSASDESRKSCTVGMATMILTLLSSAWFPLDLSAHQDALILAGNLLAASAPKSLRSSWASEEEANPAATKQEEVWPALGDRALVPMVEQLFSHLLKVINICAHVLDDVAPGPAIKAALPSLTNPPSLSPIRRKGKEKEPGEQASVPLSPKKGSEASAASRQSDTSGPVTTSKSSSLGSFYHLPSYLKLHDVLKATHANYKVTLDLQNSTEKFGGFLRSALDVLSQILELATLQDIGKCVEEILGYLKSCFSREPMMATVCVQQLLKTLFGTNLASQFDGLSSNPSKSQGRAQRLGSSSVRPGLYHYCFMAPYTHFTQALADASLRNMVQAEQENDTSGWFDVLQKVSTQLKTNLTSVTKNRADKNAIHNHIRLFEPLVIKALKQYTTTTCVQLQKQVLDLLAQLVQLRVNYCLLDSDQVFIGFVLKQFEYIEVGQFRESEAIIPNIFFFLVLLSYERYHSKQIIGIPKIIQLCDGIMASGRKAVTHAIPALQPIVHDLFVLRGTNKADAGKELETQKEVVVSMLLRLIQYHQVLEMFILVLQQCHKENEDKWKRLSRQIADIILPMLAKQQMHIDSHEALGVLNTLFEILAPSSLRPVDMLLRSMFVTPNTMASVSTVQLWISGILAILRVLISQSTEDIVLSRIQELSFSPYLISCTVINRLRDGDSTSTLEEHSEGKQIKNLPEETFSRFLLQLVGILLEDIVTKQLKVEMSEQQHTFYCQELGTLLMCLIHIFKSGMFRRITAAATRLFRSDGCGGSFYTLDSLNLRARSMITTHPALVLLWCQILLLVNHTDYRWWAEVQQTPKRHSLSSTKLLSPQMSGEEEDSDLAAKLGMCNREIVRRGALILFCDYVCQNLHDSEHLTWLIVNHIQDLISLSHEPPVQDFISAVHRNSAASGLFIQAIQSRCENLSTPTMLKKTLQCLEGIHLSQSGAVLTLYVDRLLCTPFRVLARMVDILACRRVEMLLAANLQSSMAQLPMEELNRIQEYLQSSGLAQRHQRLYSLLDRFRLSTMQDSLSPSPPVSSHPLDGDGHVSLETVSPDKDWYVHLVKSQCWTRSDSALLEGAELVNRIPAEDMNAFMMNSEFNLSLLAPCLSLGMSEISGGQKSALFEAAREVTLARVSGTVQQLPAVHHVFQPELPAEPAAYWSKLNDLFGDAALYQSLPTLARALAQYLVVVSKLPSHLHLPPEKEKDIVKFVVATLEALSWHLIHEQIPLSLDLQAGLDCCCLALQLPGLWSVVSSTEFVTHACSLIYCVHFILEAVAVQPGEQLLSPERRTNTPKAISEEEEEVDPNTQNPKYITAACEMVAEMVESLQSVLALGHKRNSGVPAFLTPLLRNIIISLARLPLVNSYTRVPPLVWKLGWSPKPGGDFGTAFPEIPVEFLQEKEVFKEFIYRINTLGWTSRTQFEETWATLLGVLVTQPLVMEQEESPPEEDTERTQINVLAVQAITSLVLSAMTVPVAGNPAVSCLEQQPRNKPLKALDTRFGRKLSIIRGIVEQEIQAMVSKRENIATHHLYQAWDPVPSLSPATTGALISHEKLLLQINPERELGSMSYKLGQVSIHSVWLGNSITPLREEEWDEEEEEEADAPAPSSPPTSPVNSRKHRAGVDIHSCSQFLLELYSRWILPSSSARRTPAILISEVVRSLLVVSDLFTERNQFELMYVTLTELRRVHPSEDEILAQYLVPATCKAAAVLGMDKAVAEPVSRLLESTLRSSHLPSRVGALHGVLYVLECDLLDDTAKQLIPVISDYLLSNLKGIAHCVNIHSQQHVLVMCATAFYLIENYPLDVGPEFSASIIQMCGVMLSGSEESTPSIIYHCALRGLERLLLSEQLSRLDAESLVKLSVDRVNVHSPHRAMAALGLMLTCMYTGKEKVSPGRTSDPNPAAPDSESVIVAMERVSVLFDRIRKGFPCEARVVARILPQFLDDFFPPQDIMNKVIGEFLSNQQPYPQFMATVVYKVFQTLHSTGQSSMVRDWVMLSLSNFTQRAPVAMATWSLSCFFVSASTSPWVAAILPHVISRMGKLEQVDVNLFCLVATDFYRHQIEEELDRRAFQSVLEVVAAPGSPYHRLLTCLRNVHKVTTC
# * = called active by the depositor; i = inactive; / = no result given; + = active, no number; ! = not active in a repeat. Cut-off read from the data, not from the text of the source: active = inhibition above about 50%; inactive = the rest.
SMILES,Pf apPOL block,mHTT-CaM PPI inh
CCOc1ccccc1NC(=O)c1c(NCc2cccn2C)sc2c1CCC2,-15,21
CC1=CC(C)(C)Nc2cc(C(C)(C)C)c(O)cc21,-4,95*
CCC1Oc2ccc(Cl)cc2N(CC(=O)NCc2cccc(OC)c2)C1=O (centres undefined),-12,-9
COc1cc(C2C(C#N)=C(N)Oc3n[nH]c(-c4ccc(Cl)s4)c32)ccc1O (centres undefined),-2,60*
N#C/C(=C\c1ccco1)c1nc2ccccc2[nH]1,-8,3
N#C/C(=C\c1cn(Cc2ccccc2)c2ccccc12)C(=O)NCC1CCCO1 (centres undefined),-6,13
Cn1c(=O)cnc2ccc(N3CCOCC3)nc21,-4,3
CCOc1cc(/C=C2\C(=O)ON=C2C)cc(Cl)c1OCc1ccc(F)cc1,-1,93*
COc1ccc(-n2c(CN3CCN(CCO)CC3)nc3ccc([N+](=O)[O-])cc3c2=O)c(OC)c1,-4,6
O=C(Nc1ccccc1)Nc1ccccc1C#Cc1ccccc1,0,0
O=C1CSC(c2ccc(Br)cc2)N1Cc1ccco1 (centres undefined),-1,1
COc1cc(/C=C2/C(=O)N(c3ccccc3)N=C2C)ccc1OCc1ccccc1,-3,10
O=C(CN1C(=O)C(c2ccccc2)=NC12CCCC2)Nc1ccc(F)cc1,-5,0
COc1cc(/C=C(\C#N)c2nc3ccccc3[nH]2)cc(OC)c1O,-1,43
O=C(O)c1ccc(S(=O)(=O)c2ccccc2)cc1,-10,4
O=C(c1ccc(Cl)c(Cl)c1)N1CCC(=O)N([C@H](COCc2ccc(Cl)cc2)Cc2ccccc2)CC1,1,100*
COc1cc(/C=C2\Sc3ccccc3C2=O)cc(Br)c1O,-2,59*
O=C(c1ccc(Cl)cc1)N1CCCC2(CC(c3ccccc3)=CO2)C1 (centres undefined),-8,91*
Cc1cccc(COC[C@H](Cc2ccccc2)N2CCN(C(=O)c3cccc(C)c3)CCC2=O)c1,-2,81*!
CCOc1ccc(C2C(=O)N(C3CCCCC3)CC(=O)N2Cc2ccccc2Cl)cc1OC (centres undefined),-7,58*
Cc1ccc2[nH]cc(CCN3CC(C(=O)Nc4ccc(F)c(Cl)c4)CC3=O)c2c1 (centres undefined),1,54*
CN(CC(=O)N1CCCC1)S(=O)(=O)c1ccc2[nH]c3c(c2c1)CCCC3,-1,1
OC[C@@H]1[C@@H](c2ccc(F)cc2)C(c2ccccc2)=NN1c1ccccc1,-4,89*
Clc1ccc(CN2CCc3nc(N4CCN(c5ncccn5)CC4)ncc3C2)cc1,-2,100*
CCCCCSc1nnc2c(n1)OC(c1cccnc1)Nc1ccccc1-2 (centres undefined),-3,6
SMILES,Pf apPOL block,mHTT-CaM PPI inh
COc1ccc(NS(=O)(=O)c2ccc(N3C(=O)CCS3(=O)=O)cc2C)cc1Cl,-2,-3
C=CCc1ccc(OCC(O)CN2CCN(c3ccccc3)CC2)c(OC)c1 (centres undefined),0,40
Cc1ccc(NCC(O)Cn2c(C)c(C)c3ccccc32)cc1 (centres undefined),0,45
CCCN(CCC)C(=O)c1c[nH]c2ccc(S(=O)(=O)N(CC)c3ccc(F)cc3)cc2c1=O,-4,30
CCN1CCC2(CC1)N=C(c1ccccc1O)CC(c1ccccc1O)N2 (centres undefined),-3,35
CCc1ccc(OCC(=O)OCCNC(=O)c2ccncc2)cc1,3,-18
Cc1ccc(NC(=O)c2ccc(-c3cccc(C)c3)nc2)cc1,-2,-1
CSc1ccc(CCNC(=O)C2CCCN(C(=O)Cc3cccc4ccccc34)C2)cc1 (centres undefined),0,7
CC1CCN(Cc2cc(Br)c(O)c3ncccc23)CC1,-7,100*
CCN(C)c1ccc(/C=C2/C(=O)N(c3ccc(Cl)cc3)N=C2C)cc1,0,70*
O=C(CC1CCN(S(=O)(=O)c2ccc(Cl)s2)CC1)N1CCCCC1,5,-4
C=CCn1c(C(=O)NC2CC2)cc2sc(Br)cc21,-5,-1
CC(C)C1C(=O)N(Cc2cn(CCC3OCCCO3)nn2)CCS(=O)(=O)N1Cc1ccc(-c2ccc(F)nc2)cc1 (centres undefined),-1,42
CCCN(C)C(=O)c1ccc2c(=O)n3c(nc2c1)CCCC3,0,0
CCOc1cc(/C=C2\C(=O)NN(c3ccc(Br)cc3)C2=O)cc(Cl)c1O,1,35
Cc1nc2c(C(=O)NCCc3ccccc3)cnn2c(C)c1Cc1ccccc1F,-12,70*
CCCCC1=NN(C(=O)c2cccc(Cl)c2)C(O)(C(F)(F)F)C1 (centres undefined),57*,-9
c1cc(-c2noc(C3CCCCN3Cc3nc(C4CC4)no3)n2)ccn1 (centres undefined),3,2
CNc1ccc([N+](=O)[O-])cc1-n1cc2c(c1-c1ccc(OC)cc1)c(=O)n(C)c(=O)n2C,-3,36
COc1ccccc1CNC(=O)c1ccc2[nH]c3c(c2c1)CN(C(C)=O)CC3,-2,28
O=C(Sc1n[nH]c(=O)[nH]c1=O)c1cccc(Br)c1,-5,4
Cc1ccc(N(CC(=O)Nc2ccc(F)cc2)S(C)(=O)=O)c(C)c1,74*,5
O=C1c2ccc3ccccc3c2-c2cccc3cccc1c23,23,/
CSC1=N/C(=C\c2ccc(N(C)C)cc2)C(=O)S1,-7,23
CCOc1ccccc1NC(=O)N1CC(CC)Oc2ccccc21 (centres undefined),-4,-49
SMILES,Pf apPOL block,mHTT-CaM PPI inh
Cc1oc(-c2cccs2)nc1CN1CCCC(C(=O)NCc2ccccc2Cl)C1 (centres undefined),-1,39
CC1(C)CC(=O)C2=C(C1)Nc1ccccc1NC2c1ccc(-c2ccc([N+](=O)[O-])cc2)o1 (centres undefined),-1,73*
CN(c1ccc(F)cc1)S(=O)(=O)c1ccc2[nH]cc(C(=O)O)c(=O)c2c1,-5,8
CCc1ccc(-n2c(SCC(=O)Nc3ccc(OC)cc3OC)nc3[nH]ncc3c2=O)cc1,-12,68*
Cc1ccc(C2CC(c3ccccc3)=NN2C(=O)CN2CCC(C(N)=O)CC2)cc1 (centres undefined),-8,80*
CC(NC(=O)CCc1c[nH]c2ccccc12)c1ccccc1 (centres undefined),-3,4
Cc1cccc(-c2nc(C3CCN(S(=O)(=O)c4cccc(C#N)c4)CC3)no2)c1,-6,-5
O=[N+]([O-])c1cccc(C2Nc3c(Cl)cccc3C3C=CCC32)c1 (centres undefined),-1,75*!
NS(=O)(=O)c1ccc(NC(=O)CN2CC(=O)Oc3ccccc32)cc1,-166,98*
Cc1cc(C)c2sc(N(Cc3cccnc3)C(=O)Cn3c(=O)oc4ccccc43)nc2c1,4,7
N#CC1=C(N)NC(SCC(=O)Nc2ccc(Br)cc2)=C(C#N)C12CCCCC2,-8,83*
Cc1cccc(N2CCN(C(=O)c3ccc(SCc4cccnc4)c([N+](=O)[O-])c3)CC2C)c1 (centres undefined),-4,98*
COc1ccc2cccc(NC(=O)C3CCC3)c2n1,-7,-19
Cc1cccc(N=CC=C2OC(C)(C)C(C)(C)O2)c1,-1,44
COc1ccc(C2CC(O)(c3ccccc3)Oc3cc(OC)ccc32)cc1 (centres undefined),-3,80*
CNC(=O)N1CCCC(c2cccc(C(=O)NC3CCCCC3)c2)C1 (centres undefined),-7,-13
COc1cccc(C2CC(c3cccc(OC)c3OC)n3ncnc3N2)c1 (centres undefined),2,2
Cc1ccccc1C1C(C#N)=C(N)OC2=C1C(=O)CCC2 (centres undefined),-1,-8
Cc1ccc(C(=O)Nc2ccc(N3CCOCC3)cc2)cc1C,3,11
CCCn1cnc2c1c(=O)n(C1CCCC1)c(=O)n2-c1ccccc1,6,8

# Assay outcomes (PubChem BioAssay)
